Compound activity: PubChem, Sanford-Burnham Center for Chemical Genomics
CYP2C9 activ = human CYP2C9 activators, primary screen, biochemical, luminescence | activation factor at 5 µM | recombinant CYP2C9, luciferin-H conversion; hits give high values; factor 1 = untreated enzyme, 0 = blocked | Cytochrome P450 2C9 (Homo sapiens), P11712 | actives 1.4% (n = 96,000);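 active means activation factor of 2 or more for CYP2C9 at a 5 µM dose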;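 further: 0 = sulfaphenazole-blocked wells and 1 = vehicle-only wells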
CD11b adhes enh = enhancers of CD11b/CD18 adhesion to fibrinogen, primary screen, K562 cells, luminescence | ATPlite luminescence | activation, % at 10 µM | actives 0.07% (n = 93,000);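 active means 10 µM primary screen giving 50% or more activity, confirmed by 40% or more on retest at that dose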
CYP2C19 inh = blockers of cytochrome P450 2C19 activity – biochemical, luminescence, ADME assay, primary screen | P33261 | CYP2C19 Supersomes, luciferin-H EGE luminescence, 30 min | inhibition, % at 5 µM | actives 21% (n = 96,000);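 active means CYP2C19 inhibition above a set limit at 5 µM in the primary screen, cut at about 50% in these data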;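 further: plate controls were negative control wells for no effect and 2.5 mM tranylcypromine positive control for full effect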
Target sequence (P33261 whole entry, looked up): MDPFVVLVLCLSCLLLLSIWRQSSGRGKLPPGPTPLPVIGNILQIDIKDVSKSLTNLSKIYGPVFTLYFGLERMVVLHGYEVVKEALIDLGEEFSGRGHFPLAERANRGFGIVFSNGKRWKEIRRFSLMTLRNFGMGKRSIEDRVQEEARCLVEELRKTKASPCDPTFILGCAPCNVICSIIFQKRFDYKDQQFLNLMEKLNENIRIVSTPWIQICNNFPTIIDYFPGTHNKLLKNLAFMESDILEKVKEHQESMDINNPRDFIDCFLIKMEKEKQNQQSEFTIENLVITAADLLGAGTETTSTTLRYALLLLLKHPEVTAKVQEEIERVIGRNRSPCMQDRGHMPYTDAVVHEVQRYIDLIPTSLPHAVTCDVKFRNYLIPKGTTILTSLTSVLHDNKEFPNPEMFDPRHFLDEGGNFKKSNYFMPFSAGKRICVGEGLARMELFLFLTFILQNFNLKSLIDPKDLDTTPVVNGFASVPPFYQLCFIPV
CD11b adhes inh = inhibitors of CD11b/CD18 adhesion to fibrinogen, primary screen, K562 cells, luminescence. Integrin beta-2 (Homo sapiens) + Integrin alpha-M (Homo sapiens), P05107+P11215. ATPlite luminescence; Mn2+ added to activate the integrin. inhibition, % at 10 µM. actives 0.54% (n = 93,000);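 active means primary inhibition of 50% or more at 10 µM, then 40% or more on retest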
CYP2C9 inh = blockers of cytochrome P450 2C9 activity – biochemical, luminescence, ADME assay, primary screen | P11712 | CYP2C9 Supersomes, luciferin-H conversion | inhibition, % at 5 µM | actives 20% (n = 96,000);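 active means blocking of liver enzyme CYP2C9 beyond about 50% at 5 µM, limit read from the data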
CYP2C19 activ = human CYP2C19 activators, primary screen, biochemical, luminescence. recombinant CYP2C19, luciferin-H EGE luminescence; hits give high values; 0 = fully inhibited enzyme, 1 = untreated enzyme. Cytochrome P450 2C19 (Homo sapiens), P33261. activation factor at 5 µM. 96,000 tested, under 10 active;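 active means activation factor of at least 2 at 5 µM in the primary screen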;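 further: 0 = wells with 2.5 mM tranylcypromine and 1 = vehicle-only wells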
* = called active by the depositor; / = no result shown. An excerpt weighted towards active compounds, which were near 28% of everything screened.

SMILES	CYP2C9 activ	CD11b adhes enh	CYP2C19 inh	CD11b adhes inh	CYP2C9 inh	CYP2C19 activ
Cn1c(C(=O)NCc2cccs2)cc2oc3ccccc3c21	0.2	-4	51*	25	79*	0.5
Nc1cc(-c2ccccc2)nn1S(=O)(=O)c1ccc(F)cc1	0	-2	100*	63*	97*	0
Cc1sc2ncnc(SCC(=O)c3ccc(Cl)s3)c2c1C	0.8	3	15	5	16	0.8
O=C(Cn1c2c(sc1=O)C1c3ccccc3OCC1CS2)Nc1ccc(Cl)cc1 (stereo not drawn)	/	13	/	18	/	/
CCCOc1ccc(OCCNC2CCCC2)cc1	1.1	/	-13	/	-8	1.1
O=C(COc1ccccc1)N1CCN(C(=O)Cc2ccccc2)CC1	1.1	-5	1	14	-6	1
O=C(Nc1ccccc1C(=O)O)c1cccc(NC(=O)c2ccc(Br)o2)c1	0.1	3	2	-4	91*	1
COc1ccc(CNC(=O)c2ccc(-c3ccccc3)cc2)cc1	0.9	-2	3	2	12	1
Clc1ccccc1C1CC(c2ccccc2)Nc2ncnn21 (stereo not drawn)	0.6	-1	38	-3	40	0.6
Cc1nc2ccc(C(C(F)(F)F)(C(F)(F)F)C(F)(F)F)cc2[nH]1	0.4	1	42	0	63*	0.6
O=C(NC1CCCCC1)N(C1=NCCCCC1)c1ccc(Br)cc1	/	2	/	25	/	/
Cc1cccc2[nH]c3c(N4CCC5(CC4)OCCO5)ncnc3c12	0.8	-1	51*	20	17	0.5
COc1ccc(-c2cc(-c3ccccc3)c(C#N)c(S(C)=O)n2)cc1 (stereo not drawn)	0.3	0	47	-18	68*	0.5
Cc1nc(N2CCC(C)CC2)c2c(C)c(C(=O)O)sc2n1	1.1	-3	-7	13	-8	1.1
COc1ccc(Cc2nn3c(-c4cc(OC)c(OC)c(OC)c4)nnc3s2)cc1	0.3	/	69*	/	75*	0.3
CCCOc1ccc(C2C(=O)N(C3CCCCC3)CC(=O)N2C2CC2)cc1OC (stereo not drawn)	0.7	/	0	/	35	1
COc1cc(S(=O)(=O)n2c(C)nc3ccccc32)ccc1F	0.6	2	94*	8	43	0.1
O=C(Cn1nc(-c2cccc([N+](=O)[O-])c2)c2ccccc2c1=O)Nc1cccnc1	0.2	10	0	-8	75*	1
O=C(OCc1ccco1)c1ccc(S(=O)(=O)N2CCCCC2)cc1	1.2	9	-19	-2	-24	1.2
CCOC(=O)C1CCCN(C(=O)c2cc3nc(-c4ccc5c(c4)OCO5)cc(C(F)(F)F)n3n2)C1 (stereo not drawn)	0.4	/	45	/	56*	0.5
O=C(NCCCCc1ccccc1)C12CN(Cc3ccccc3)CC1C(c1cccc([N+](=O)[O-])c1)=NO2 (stereo not drawn)	0.9	10	17	11	13	0.8
CC(C)Sc1nnc([C@H](Cc2c[nH]c3ccccc23)NC(=O)OC(C)(C)C)o1	0.5	0	36	-3	48	0.6
CCCn1c(SCC(=O)Nc2c(C)cccc2CC)nnc1C(C)C	1.1	-1	17	-3	-12	0.8
COc1ccc(OC)c(C(=O)CSc2nnc(Cc3cccs3)n2C)c1	0.6	3	89*	11	36	0.1
COC(=O)CSc1nnc(CNc2ccc(Cl)cc2)n1-c1ccccc1	0.7	/	54*	/	27	0.5
SMILES	CYP2C9 activ	CD11b adhes enh	CYP2C19 inh	CD11b adhes inh	CYP2C9 inh	CYP2C19 activ
CCC(C)NC(=O)c1ccccc1NC(=O)c1ccc(CSc2ccccc2)cc1 (stereo not drawn)	/	1	/	-15	/	/
O=C(Cn1nnc(-c2ccc(N3CCOCC3)cc2)n1)OC1CCCCC1	0.9	2	16	-6	10	0.8
Cc1cccc(CSc2cccc3cccnc23)c1	1.4	/	46	/	-39	0.5
Cc1nc2ccccc2c2nc(NC(=O)Cc3ccccc3)nn12	0.9	-2	21	-2	8	0.8
O=C1CC(c2ccccc2)CC(O)=C1C=NC1CCCC1 (stereo not drawn)	0.8	1	79*	-14	16	0.2
COc1ccc(CNC(=O)c2csc(Cc3ccccc3)n2)cc1	0.4	0	88*	-4	59*	0.1
CCCC1=[N+](CC(=O)c2ccc(C)cc2)CCn2cccc21	/	-3	/	-7	/	/
CCn1c(SCC(=O)c2cc(OC)ccc2OC)nc2c1c(=O)n(C)c(=O)n2C	0.8	-1	11	-6	25	0.9
O=C(Cc1cccs1)N1CCCC(c2nc3c(nnn3Cc3ccccc3Cl)c(=O)[nH]2)C1 (stereo not drawn)	0.1	6	66*	-10	91*	0.3
Cc1ccccc1CN(c1ccc(C(=O)NCCC2=CCCCC2)cc1)S(C)(=O)=O	0.9	-2	7	-6	13	0.9
O=C(NCCCn1ccnc1)c1cn(Cc2ccc(F)cc2)nn1	0.4	-2	94*	-23	60*	0.1
CCOC(=O)/C(C(N)=NCCCO)=C(/O)c1ccccc1	1.1	/	9	/	-9	0.9
CCCS(=O)(=O)c1c(S(=O)(=O)CCC)c2c(N)cccn2c1C(=O)c1ccccc1	0.3	-2	40	-29	75*	0.6
C=CCn1c(SCC(=O)Nc2nnc(CC)s2)nnc1-c1ccco1	0.5	-1	8	-8	45	0.9
COc1ccc(NC(=O)CSc2nc(N)c3cc4c(nc3n2)CCCC4)c(OC)c1	0.2	-7	22	-7	81*	0.8
Cc1noc(C)c1COC(=O)COc1cccc2c1OC(C)(C)C2	0.3	-2	77*	-3	68*	0.2
O=C(NC1CS(=O)(=O)CC1NCc1ccco1)c1ccccc1 (stereo not drawn)	0.9	1	26	15	10	0.7
COc1cc(C2NC(=O)NC(C)=C2C(=O)OC2CCCCC2)cc(Br)c1O (stereo not drawn)	0	3	79*	-14	96*	0.2
CC(OC(=O)c1cccs1)C(=O)NCc1ccco1 (stereo not drawn)	0.6	-2	86*	0	37	0.1
CC(C)(C)C(=O)N1CCN(c2c(Cl)cccc2[N+](=O)[O-])CC1	0.1	0	65*	-22	85*	0.4
Cc1nc(NC(=S)NC(=O)c2cccs2)sc1C(=O)N(C)C	0.7	1	19	-6	30	0.8
